For eleven compounds, growth yield results are on record in the supplement of paper PMC8007513.

For the test, the system named is Trichoderma virens ATCC 9645. As to the kind of experiment: growth yield (OD600) with compound + IPBC relative to untreated control; higher = less growth inhibition. The settings on record: compound concentration: 100 uM, IPBC concentration: 200 ng/ml. In short, it runs like this:
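Trichoderma virens ATCC 9645 spores at 15,000 spores ml^−1 in potato dextrose broth were exposed in 96-well plates to library compounds at 100 μM final, with or without a biocide at 200 ng ml^−1. After growth at 30 °C, OD600 was read at 40 h and 72 h. Values are growth relative to the control without either agent, averaged over duplicate screens.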

The structures appear in SMILES notation. Where a name gives a salt, the structure may show the parent alone. ± gives the standard error. About 130 (10%) of roughly 1,300 compounds showed an effect of 50% or more. Shown is part of a subset that was picked to be rich in strong results.

In the case of `Clc1cccc(Cl)c1NC1=NCCN1` [Clonidine hydrochloride] + CCCCNC(=O)OCC#CI [3-iodo-2-propynyl butylcarbamate (IPBC)], the growth yield is 92.9 ± 5.6% (40 h) and 99.2 ± 4.4% (72 h).

On to `Cc1oncc1C(=O)Nc1ccc(C(F)(F)F)cc1` [Leflunomide] + CCCCNC(=O)OCC#CI [3-iodo-2-propynyl butylcarbamate (IPBC)], for which the growth yield is, setting by setting: (40 h) 40.2 ± 3%; (72 h) 82 ± 1.5%.

Turning to `CC1CCc2cc(F)cc3c(=O)c(C(=O)O)cn1c23` (configuration not stated) [Flumequine] + CCCCNC(=O)OCC#CI [3-iodo-2-propynyl butylcarbamate (IPBC)], the growth yield (40 h) worked out at 78.63 ± 0.16% and the growth yield (72 h) was 97.12 ± 0.84%.

As to `COC(=O)[C@H]1[C@H]2C[C@@H]3c4[nH]c5cc(OC)ccc5c4CCN3C[C@H]2C[C@@H](OC(=O)c2cc(OC)c(OC)c(OC)c2)[C@@H]1OC` [Reserpine] + CCCCNC(=O)OCC#CI [3-iodo-2-propynyl butylcarbamate (IPBC)], the growth yield was found to be 102 ± 3.2% (40 h) and 104 ± 2% (72 h).

In the case of `CC(=O)NC1CCSC1=O` (racemic) [N-Acetyl-DL-homocysteine Thiolactone] + CCCCNC(=O)OCC#CI [3-iodo-2-propynyl butylcarbamate (IPBC)], the growth yield by setting is: (40 h) 95.8 ± 7.8%; (72 h) 96.3 ± 7.8%.

For `CC(C(=O)O)c1cccc(C(=O)c2ccccc2)c1` (configuration not stated) [Ketoprofen] + CCCCNC(=O)OCC#CI [3-iodo-2-propynyl butylcarbamate (IPBC)], the growth yield by setting is: (40 h) 74 ± 0.95%; (72 h) 86.4 ± 1.5%.

In the case of `CC(C(=O)O)c1ccc(-c2ccccc2)c(F)c1` (configuration not stated) [Flurbiprofen] + CCCCNC(=O)OCC#CI [3-iodo-2-propynyl butylcarbamate (IPBC)], the growth yield was found to be 43.4 ± 3.3% (40 h) and 76.9 ± 2% (72 h).

Turning to `CC(C(=O)O)c1cccc(Oc2ccccc2)c1` (configuration not stated) [Fenoprofen calcium salt dihydrate] + CCCCNC(=O)OCC#CI [3-iodo-2-propynyl butylcarbamate (IPBC)], the growth yield is, setting by setting: (40 h) 73.9 ± 12%; (72 h) 84 ± 9.1%.

Consider `NC(CO)C(=O)NNCc1ccc(O)c(O)c1O` (configuration not stated) [Benserazide hydrochloride] + CCCCNC(=O)OCC#CI [3-iodo-2-propynyl butylcarbamate (IPBC)], for which the growth yield reads like this: (40 h) 63.9 ± 0.64%; (72 h) 75.2 ± 0.52%.

With `CN[C@@H]1[C@H](O)[C@H](NC)[C@H]2O[C@@]3(O)C(=O)C[C@@H](C)O[C@H]3O[C@@H]2[C@H]1O` [Spectinomycin dihydrochloride] + CCCCNC(=O)OCC#CI [3-iodo-2-propynyl butylcarbamate (IPBC)], the growth yield by setting is: (40 h) 104 ± 13%; (72 h) 103 ± 8%.

Take `CC(NCCC(c1ccccc1)c1ccccc1)c1ccccc1` (configuration not stated) [Fendiline hydrochloride] + CCCCNC(=O)OCC#CI [3-iodo-2-propynyl butylcarbamate (IPBC)]: the growth yield is 70.37 ± 0.16% (40 h) and 93.7 ± 1.4% (72 h).
